SUMO Mot1 rescue = inhibitors of SUMOylation pathway: yeast Mot1-301 growth rescue; S. cerevisiae Mot1-301 growth rescue, ATP luminescence, 38.5C; percent above DMSO median, 100 means doubled; growth rescue, % at 18.8 µM; hit rate 1% among 320,000; AID 2716;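 active = every valid replicate shows activation above 250% relative to neutral control wells; inactive = the rest, any valid replicate at or below 250%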;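 note: OY570 slx delta 5 strain wells were the positive control but not used for scaling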
ALR inh = inhibitors of human sulfhydryl oxidase ALR; inhibition, % (no concentration beside the values); AID 485317; purified ALR, DTT oxidation, H2O2 HRP-luminol luminescence; P55789; hit rate 3.8% among 290,000;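 active = mean replicate inhibition above about 79%, with every replicate also reaching it, limit read from the data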
Target sequence (P55789 whole entry, looked up): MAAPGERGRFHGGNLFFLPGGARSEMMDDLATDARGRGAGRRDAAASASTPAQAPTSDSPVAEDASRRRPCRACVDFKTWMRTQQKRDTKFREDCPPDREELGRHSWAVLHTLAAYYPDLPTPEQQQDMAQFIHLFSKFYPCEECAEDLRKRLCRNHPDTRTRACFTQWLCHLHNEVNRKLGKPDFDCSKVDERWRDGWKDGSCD
HIF activator = HIF pathway transcriptional activation | U2OS HRE-luciferase reporter, luminescence; normalized: DMSO 0%, desferrioxamine 100% | activation, % at 7.5 µM (by protocol) | hit rate 0.32% among 300,000;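 active = mean activation of at least 10% of the iron chelator positive control signal, with at least half of replicates also reaching 10%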
M18AAP inhibitor = blocks P. falciparum M18 aspartyl aminopeptidase. inhibition, % at 7.35 µM. recombinant PfM18AAP, H-Glu-NHMec fluorogenic cleavage. hit rate 1.2% among 290,000;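 active = inhibition above the campaign mean inhibition over all tested compounds plus 3 SD, cut at about 28% in these data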;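 note: 0% = plate median of test compound wells and 100% = 2 mM ZnCl2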
Active calls of the source: *; . = no result shown; + = active, no number. Shown are actives, neighbours in structure and some others; about 5.3% of the full set was active somewhere.

SMILES	SUMO Mot1 rescue	ALR inh	HIF activator	M18AAP inhibitor
Cc1nc(N)sc1C(=O)N/N=C/c1ccccc1[N+](=O)[O-]	-4	-1	2	5
CC(=O)N1CCN(C(=S)NC(=O)c2c(-c3ccccc3Cl)noc2C)CC1	-13	95*	-1	6
O=C1CC(N(CCc2ccccc2)C(=S)Nc2ccccc2)C(=O)N1c1ccccc1 (centres undefined)	-16	1	-2	6
CCOCCn1c(N2CCN(c3ccc(OC)cc3)CC2)nc2c1c(=O)n(C)c(=O)n2C	44	91*	0	-6
COc1ccc(CN2CCN(C(=O)C3CCC(CNS(=O)(=O)c4ccccc4)CC3)CC2)c(OC)c1OC (centres undefined)	299	-12	1	-4
Cc1cccc(-c2nc(Nc3ccc(N4CCOCC4)cc3)c3ccccc3n2)c1	37	.	0	4
COc1cc(/C(C)=N/NC(=O)Cc2c(C)[nH][nH]c2=O)ccc1O	-9	99*	0	-7
CCN(CC)C(=O)c1[nH]cnc1C(=O)N[C@@H](C)C(=O)OC(C)(C)C	0	2	-1	-6
CCN1CCN(C(=O)c2ccc3c(c2)N(Cc2ccc(C)cc2)CCS3)CC1	-5	99*	0	-1
Cc1noc(C)c1CSc1nc2ccccc2[nH]1	218	99*	-1	3
CCn1c(=O)c2cc(C(=O)Nc3ccc(OC)cc3OC)sc2c2ccccc21	+	-6	0	-6
COc1ccccc1C(=O)Nc1ccc(N2CCN(C(C)=O)CC2)cc1	-14	30	0	1
O=c1oc2cc([N+](=O)[O-])ccc2nc1/C=C(\O)c1cccc(Br)c1	-15	67	16*	16
C=CCn1c(N2CCCCCC2)nc2c1c(=O)[nH]c(=O)n2C	-3	17	30*	0
Cc1cc(=O)[nH]c(Nc2ccc(N(C)C)cc2)n1	16	99*	-2	-19
Cc1c(OCC(=O)NC(Cc2ccc(Cl)cc2)C(=O)O)ccc2c3c(c(=O)oc12)CCCC3 (centres undefined)	5	98*	1	-6
O=C(NCC1CC1)c1ccc(Nc2nc3ccc(Br)cc3[nH]2)cc1	65	98*	0	-9
COc1cc2c(cc1OC)CN(C(=O)CN1C(=O)c3ccc([N+](=O)[O-])cc3C1=O)CC2	-3	21	0	.
CC(C)(O)C#Cc1ccc([C@@H]2C[C@H]3CN(c4ccccc4)C(=O)[C@]34CCCN24)s1	10	92*	0	1
CCNc1ccc(C(=O)OCC(=O)NC(=O)NCC(C)C)cc1[N+](=O)[O-]	-1	-11	0	7
CCOC(=O)C(=O)NNc1ccccc1C	3	98*	0	10
Cc1c(NC(=O)OCCNC(=O)Nc2ccccc2)sc(=S)n1C	213	98*	0	3
COc1ccccc1C(=O)NNc1ncc(C)s1	35	.	-1	31*
Cc1ccc(C)c(NC(=O)CCN2CCN(c3ccccc3F)CC2)c1	2	-10	0	0
CC(=O)N1CC(=O)N=C1SCC(=O)Nc1nc(C)c(-c2ccccc2)s1	17	98*	2	9
SMILES	SUMO Mot1 rescue	ALR inh	HIF activator	M18AAP inhibitor
COc1ccc(OC)c(Nc2c3c(nc4ccccc24)CCC3)c1	8	98*	-29	-9
COc1ccc(N2CCN(Cc3nc(N)nc(Nc4ccccc4OC)n3)CC2)cc1	-6	45	0	6
Cc1ccc(C(=O)Nc2ccc(Oc3ccc(C(=O)O)c(C(=O)O)c3)cc2)cc1C	5	98*	0	2
CC(C)(C)c1cc(CCC(=O)NNC(=S)NC(=O)c2ccccc2)cc(C(C)(C)C)c1O	-8	22	0	29*
COc1ccccc1NS(=O)(=O)c1ccc2oc(N)nc2c1	0	1	0	7
Cc1ccc(S(=O)(=O)Nc2ccc(-c3ccc4nncn4n3)cc2)cc1	-8	-4	0	.
CN(C)/C=N/c1sc2c(c1C#N)CCC2	-15	87*	0	7
COc1ccc(Oc2ccc(/C=C/C(=O)c3ccc(O)cc3)cc2[N+](=O)[O-])cc1	22	96*	3	2
Cc1cc(C(=O)NNC(=O)c2ccccc2F)c2ccccc2n1	5	11	.	.
CN(C)CC#CCCCCCCC#CCN(C)C	996*	-15	0	2
CC(=O)Nc1ccc(NCc2cccs2)cc1	34	95*	-1	7
COc1cc(/C=N/NC(=O)CCNC(=O)c2ccccc2Cl)ccc1O	2	99*	0	-11
C=CCOC(=O)C1=C(C)NC(=O)NC1c1cc(Cl)cc(Cl)c1OC (centres undefined)	-18	5	-27	17
COc1ccc2nc(NC(=O)CSC3=NCCS3)sc2c1	.	98*	1	0
CCCCN(CCCNC(=O)C1CCN(S(=O)(=O)CC)CC1)c1ccccc1	19	99*	0	0
COCC(=O)N(Cc1nc2sc(C)c(C)c2c(=O)[nH]1)C1CCCCC1	-7	-6	0	1
Cc1occc1C(=O)NC(C)C(C)(C)C (centres undefined)	-5	98*	0	-2
COC(=O)C1=C(C)NC(C)=C(C(=O)OC)C1c1cn(-c2ccccc2)nc1-c1ccco1	-6	33	1	6
N#Cc1cc([N+](=O)[O-])ccc1NC(=O)COC(=O)C1CCC(=O)N1 (centres undefined)	-23	-8	.	.
N#Cc1ccsc1NC(=O)CCN1C(=O)C2CCCCC2C1=O (centres undefined)	-3	-2	.	.
CC(C)(CNC(=O)c1ccc(S(=O)(=O)Nc2ccc(Cl)cc2)cc1)N1CCOCC1	8	.	.	.
CCCCCCCCCC(=O)N1c2ccccc2NC(=O)C1CC(=O)Nc1ccc(C(=O)O)cc1 (centres undefined)	6	8	0	0
O=C(Nn1cnnc1)C1CCCN1S(=O)(=O)c1ccc(F)cc1 (centres undefined)	17	-7	0	9
N#CC1=C(N)N(c2ccccc2)C2=C(C(=O)CCC2)C1c1cccs1 (centres undefined)	4	12	0	29*
O=C(Nc1cc([N+](=O)[O-])ccc1F)c1ccc2ccccc2c1	2	-2	-1	-8

From PubChem BioAssay
